PubChem BioAssay (EPA / NIEHS)
Inconclusive results are not listed. Activity calls are given as the source filed them. How the source made its calls, unless noted: active means hit-call score of the fitted dose curve at least 0.9, where 1 is the maximum; inactive means score below 0.9.

Tests used:
[1] = ACEA_ER_80hr: ACEA Biosciences xCELLigence Real-Time Cell Analysis on Estrogen Receptor Agonism for Proliferation (AID 2282667; active means hit-call score of the fitted dose curve at least 0.9, where 1 is the maximum); conditions: T47D proliferation, impedance (xCELLigence), 80 h
In short: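 Cell-growth kinetics were measured by impedance in T47D cells treated continuously with compound (top 100 uM final, 1:4 steps, 8 points). Activity at 80 h was scored as signal gain over the DMSO baseline.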

[2] = APR_HepG2_CellCycleArrest_24hr: Apredica 24-hour HepG2 Assay for Cell Cycle Arrest (AID 2282905); conditions: imaging, actives raise or lower the signal;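 further: cell cycle arrest scored as ratio of 2N to 4N nuclear DNA content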
In short: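 HepG2, 24 hr dosing, 10-pt 0.39–200 uM in duplicate, 0.5% DMSO. Fixed 3.7% formaldehyde, permeabilized 0.5% Triton X-100, Hoechst 33342 2 ug/mL. Imaged 20x; nuclear DNA content quantified; bidirectional fit vs DMSO.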

[3] = APR_HepG2_NuclearSize_24hr: Apredica 24-hour HepG2 Assay for Nuclear Size (AID 2282907); conditions: high-content imaging, actives raise or lower the signal
In short: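 HepG2, 24 hr dosing, 10-pt 0.39–200 uM, duplicates, 0.5% DMSO final; 3.7% formaldehyde fix, 0.5% Triton X-100; Hoechst 33342 nuclear stain; ArrayScan HCS, Cell Cycle analysis → nuclear size; bidirectional fit vs DMSO.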

[4] = APR_HepG2_CellLoss_24hr: Apredica 24-hour HepG2 Assay for Cell Loss (AID 2282908); conditions: high-content imaging;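 on AC50: fit in both directions so a hit may be cell loss or gain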
In short: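 10-pt dose, 0.39–200 uM, n=2/plate; DMSO 0.5% v/v final as negative control. Fix 3.7% formaldehyde 30 min RT, permeabilize 0.5% Triton X-100, stain Hoechst 33342 2 ug/mL, image 20x. Nuclear count, bidirectional fit vs DMSO.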

[5] = APR_HepG2_MicrotubuleCSK_24hr: Apredica 24-hour HepG2 Assay for Microtubule CSK Stabilty (AID 2282909); conditions: HepG2 microtubule cytoskeleton imaging, actives raise or lower the signal
In short: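 Human liver HepG2, 24 h dosing, 0.39–200 uM ×10 conc, dup, 0.5% DMSO. 3.7% formaldehyde fix, 0.5% Triton perm, anti-alpha-tubulin (1:200)/Cy5 secondary + Hoechst. HCS imaging, 6 fields/well; gain/loss fit vs DMSO.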

[6] = APR_HepG2_MitoticArrest_24hr: Apredica 24-hour HepG2 Assay for Mitotic Arrest (AID 2282910); conditions: high-content imaging, actives raise or lower the signal
In short: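 HepG2 human liver cells were exposed to compounds at 0.39–200 uM (10 concentrations, duplicate) in 0.5% v/v DMSO for 24 hr, then fixed and immunostained for phospho-histone H3 with Hoechst 33342. Mitotic arrest came from HCS fluorescent imaging, fitted bidirectionally against DMSO.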

[7] = APR_HepG2_MitoMembPot_24hr: Apredica 24-hour HepG2 Assay for Mitochondrial Membrane Potential (AID 2282911); conditions: imaging, actives raise or lower the signal
In short: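 Human hepatoma HepG2 cultures received ten compound concentrations up to 200 uM for 24 hr. Membrane-potential dye signal, captured by automated fluorescence microscopy, was scored for gain or loss against DMSO controls.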

[8] = APR_HepG2_MitoMass_24hr: Apredica 24-hour HepG2 Assay for Mitochondrial Mass (AID 2282912); conditions: high-content imaging, actives raise or lower the signal
In short: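 Mitochondrial mass is read as MitoTracker Red fluorescence intensity from automated imaging, with bidirectional curve fitting relative to DMSO. HepG2 cells received compound (0.39–200 uM, 0.5% DMSO final) for 24 hr and were dye-loaded (250 nM, 30 min) before formaldehyde fixation.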

[9] = APR_HepG2_p53Act_24hr: Apredica 24-hour HepG2 Assay for p53 Activation (AID 2282913); conditions: high-content imaging, actives raise or lower the signal;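 further: p53 protein immunofluorescence averaged per cell in HepG2 with Hoechst nuclei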
In short: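 Automated fluorescence imaging quantifies p53 immunostaining in HepG2 cells after a 24 hr exposure (0.39–200 uM, duplicate, 0.5% DMSO). Nuclei are located by Hoechst 33342 staining.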

[10] = APR_HepG2_CellCycleArrest_72hr: Apredica 72-hour HepG2 Assay for Cell Cycle Arrest (AID 2282914); conditions: high-content imaging, actives raise or lower the signal
In short: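 Cell cycle arrest in HepG2 was scored from nuclear DNA content after 72 hr compound treatment (0.39–200 uM). Activity, either gain or loss, was fitted against the DMSO baseline.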

[11] = APR_HepG2_CellLoss_72hr: Apredica 72-hour HepG2 Assay for Cell Loss (AID 2282915); conditions: high-content imaging
In short: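 HepG2 cells were exposed for 72 hr to compounds at 0.39–200 uM (ten concentrations, duplicate) in 0.5% v/v final DMSO. Nuclei were stained with Hoechst 33342 after 3.7% formaldehyde fixation, imaged at 20x, and counted; fits bidirectional versus DMSO.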

[12] = APR_HepG2_P-H2AX_72hr: Apredica 72-hour HepG2 Assay for H2AX Phosphorylation (AID 2282916); conditions: imaging, actives raise or lower the signal;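 further: phospho-histone H2A.x immunostain intensity per cell marking DNA damage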
In short: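 HepG2; cpd 0.39–200 uM ×10 conc, duplicates; 0.5% DMSO; 72 hr. Fix 3.7% formaldehyde 30 min RT, 0.5% Triton X-100 10 min. Anti-phospho-H2A.x 1:200 + Hoechst 2 ug/mL, 60 min RT; ArrayScan imaging.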

[13] = APR_HepG2_MitoMembPot_72hr: Apredica 72-hour HepG2 Assay for Mitochondrial Membrane Potential (AID 2282917); conditions: imaging, actives raise or lower the signal
In short: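 HepG2 cells exposed 72 h to compounds at 0.39–200 uM (0.5% v/v DMSO, duplicates); MitoTracker Red CMXRos 250 nM loaded 30 min before 3.7% formaldehyde fixation, imaged by HCS fluorescence. Bidirectional fit versus DMSO.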

[14] = APR_HepG2_MitoticArrest_72hr: Apredica 72-hour HepG2 Assay for Mitotic Arrest (AID 2282918); conditions: high-content imaging, actives raise or lower the signal
In short: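 Mitotic arrest in HepG2 is scored from phospho-histone H3 staining after 72 hr dosing across 0.39–200 uM, with DMSO at 0.5% v/v. Nuclei are identified by Hoechst 33342 and fluorescence intensity is quantified per cell.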

[15] = APR_HepG2_MicrotubuleCSK_72hr: Apredica 72-hour HepG2 Assay for Microtubule CSK Stabilty (AID 2282919); conditions: HepG2 microtubule cytoskeleton, high-content imaging, actives raise or lower the signal
In short: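 HepG2 human liver cells were dosed for 72 h at ten concentrations from 0.39 to 200 uM in duplicate (0.5% v/v DMSO final). Fixed, permeabilized cells were immunostained for alpha-tubulin (Cy5) with a Hoechst counterstain and imaged at 20x.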

[16] = APR_HepG2_P-H2AX_24hr: Apredica 24-hour HepG2 Assay for H2AX Phosphorylation (AID 2282920); conditions: high-content imaging, actives raise or lower the signal
In short: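 Signal comes from a FITC-labeled secondary detecting phospho-histone H2A.x in fixed HepG2 cells, quantified by automated imaging at 20x. Dosing ran 24 hr across 0.39–200 uM with 0.5% v/v DMSO.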

[17] = APR_HepG2_StressKinase_72hr: Apredica 72-hour HepG2 Assay for Stress Kinase (AID 2282921); conditions: HepG2 stress kinase (phospho-c-Jun) imaging, actives raise or lower the signal
In short: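 Dose 0.39–200 uM (10 pts, duplicate), 0.5% DMSO; 72 h; fix 3.7% formaldehyde 30 min RT; Triton permeabilize; anti-phospho-c-Jun/Cy3 + Hoechst 60 min RT; image 20x; fit gain/loss vs DMSO.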

[18] = APR_HepG2_StressKinase_24hr: Apredica 24-hour HepG2 Assay for Stress Kinase (AID 2282922); conditions: HepG2 stress kinase (phospho-c-Jun) imaging, actives raise or lower the signal
In short: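 HepG2 cells exposed 24 hr to compound at 0.39–200 uM (10 concentrations, duplicate), 0.5% v/v DMSO final. Fixed in 3.7% formaldehyde, permeabilized with Triton X-100, immunolabeled for phospho-c-Jun with Hoechst 33342; HCS fluorescence imaging, bidirectional fit versus DMSO.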

[19] = APR_HepG2_p53Act_72hr: Apredica 72-hour HepG2 Assay for p53 Activation (AID 2282923); conditions: high-content imaging, actives raise or lower the signal;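 further: average cellular p53 protein immunofluorescence intensity in HepG2 cells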
In short: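 10-pt conc. 0.39–200 uM, duplicate, 0.5% DMSO; 72 hr exposure; 3.7% formaldehyde fix, 0.5% Triton perm; sheep anti-p53/Cy5 + Hoechst; ArrayScan 20x, 6 images/well; gain/loss fit vs DMSO.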

[20] = APR_HepG2_MitoMass_72hr: Apredica 72-hour HepG2 Assay for Mitochondrial Mass (AID 2282924); conditions: high-content imaging, actives raise or lower the signal;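 further: MitoTracker Red CMXRos stain intensity per cell imaged as mitochondrial mass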
In short: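 HepG2 cells were exposed for 72 hr to compounds at 0.39–200 uM (ten concentrations, duplicate, 0.5% v/v DMSO final). Live cells were stained with 250 nM MitoTracker Red CMXRos for 30 min, then fixed in 3.7% formaldehyde and imaged by HCS fluorescence.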

Measured: AC50

CCOC(N)=O
inactive: all assays above

FC(F)=C(F)C(F)(F)C(F)(F)C(F)(F)C(F)(F)C(F)(F)C(F)(F)F
inactive: [1]

CCCCCCCCN(C)C
inactive: all assays above

OCc1c[nH]c2ccccc12
inactive: [1]

OC(Cn1cncn1)(Cn1cncn1)c1ccc(F)cc1F
inactive: all assays above

C=CN1CCCC1=O
inactive: all assays above

C[Si](C)(C)C(F)(F)C(F)(F)C(F)(F)F
inactive: [1]

CCn1nc(C)c2c1C(=O)NCC(c1ccc(O)cc1)=N2
inactive: all assays above

FC(F)(F)COC(OCC(F)(F)F)OCC(F)(F)F
inactive: [1]

Cc1cccc(O)c1C
inactive: [1]

CCN(CC)C(=S)SSC(=S)N(CC)CC
inactive: [1] | [2] | [3] | [7]
active: [4] 50.6 µM | [5] 78.9 µM | [6] 25.2 µM | [8] 26.1 µM | [9] 4.83 µM | [10] 3.04 µM | [11] 22.9 µM | [12] 27.1 µM | [13] 37.4 µM | [14] 23.5 µM | [15] 60.7 µM | [16] 7.04 µM | [17] 31 µM | [18] 87.4 µM | [19] 12 µM | [20] 14.4 µM

NCC(F)(F)C(F)(F)C(F)(F)C(F)(F)F
inactive: [1]

OC(O)(C(F)C(O)(O)C(F)(F)F)C(F)(F)F
inactive: [1]

Cn1cc[nH]c1=S
inactive: all assays above

C[C@]12C=CC(=O)C=C1CC[C@H]1[C@@H]3C[C@@H](O)[C@](O)(C(=O)CO)[C@@]3(C)C[C@H](O)[C@@]12F
active: [1] 10.9 µM
inactive: all other assays above

c1ccc(C(O[C@@H]2CCCN(CCc3ccc4c(c3)OCO4)C2)c2ccccc2)cc1
inactive: [1] | [3] | [7] | [10] | [13] | [15] | [18]
active: [2] 83.5 µM | [4] 99.9 µM | [5] 88.3 µM | [6] 96.3 µM | [8] 100 µM | [9] 103 µM | [11] 98.3 µM | [12] 96 µM | [14] 57.8 µM | [16] 103 µM | [17] 100 µM | [19] 63.3 µM | [20] 99.7 µM

FC(F)(F)C(F)(F)C(F)(F)C(F)(F)C(F)(F)C(F)(F)I
inactive: [1]

OCCC(F)(F)C(F)(F)C(F)(F)C(F)(F)F
inactive: [1]

O=C(O)c1cccc(C[C@@H]2COc3ccc(OCc4nc5cc(F)ccc5s4)cc3[C@@H]2O)c1
active: [2] 50.1 µM | [4] 53.9 µM | [6] 93.5 µM | [8] 156 µM | [9] 97.2 µM | [10] 64 µM | [11] 63.7 µM | [12] 97.3 µM | [14] 102 µM | [16] 105 µM | [17] 66.3 µM | [18] 110 µM | [19] 73.1 µM | [20] 178 µM
inactive: [1] | [3] | [5] | [7] | [13] | [15]

O=C(N[C@H](CO)[C@H](O)c1ccc([N+](=O)[O-])cc1)C(Cl)Cl
inactive: [1]

CCCCN1C(=O)[C@@H]([C@H](O)C2CCCCC2)NC(=O)C12CCN(Cc1ccc(Oc3ccc(C(=O)O)cc3)cc1)CC2
active: [4] 48.3 µM | [6] 59.8 µM | [11] 48.1 µM | [12] 46.4 µM | [14] 54.3 µM | [16] 67.8 µM | [17] 39.9 µM | [19] 38.7 µM
inactive: all other assays above
